This passage reports inhibition results from PubChem BioAssay AID1662 (Broad Institute, 2009).

For orientation: inhibition means the drop in the measured response relative to a control, in per cent.

The campaign covered roughly 300,000 compounds. About 4,000 (1.3%) were called active. The sample as a whole holds a higher share of actives than the screen did. A number with no mark means an inactive call.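 How the source made its calls: active means mean replicate score, as percent of positive control median, at least 50; inconclusive means mean below 50 but one replicate at or above 50; inactive means mean and every replicate below 50.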

The nature of the assay: S. pyogenes SKKanGAS growth inhibitors in kanamycin, primary screen, streptokinase expression inhibitor project, SKKanGAS strain, BacTiter-Glo luminescence (AID 1662).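 Further: strain carries kanamycin resistance gene driven by streptokinase promoter and grows in 40 µg/ml kanamycin; loss of luminescence reflects streptokinase promoter inhibition or plain growth inhibition; 0% = median of DMSO wells and 100% = positive control at its reference dose.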 The note with it: 6 h, at 7.5 µM, hits give high values.
For `CC(=O)N[C@H]1[C@H]([C@H](O)[C@H](O)CO)OC(C(=O)O)=C[C@@H]1O`, the inhibition is -0.96%.

On to `CC1=CC=CN2C1=NC(=O)CC2(C)C(=O)N(CC(=O)NC1CCCC1)c1ccccc1C` (stereo not given), for which the inhibition was 1.46%.

As to `COc1ccccc1CNC(=O)CSc1nc(=O)n(Cc2ccncc2)c2c1CCC2`, the inhibition is 49.6% (active).

As for `CCNC(=O)c1cnn(-c2ccccc2)c1-c1ccccc1`, the inhibition is -2.93%.

Consider `O=C(Cc1csc(Nc2nc(=S)[nH]c3ccccc23)n1)NCCCN1CCN(c2cccc(Cl)c2)CC1`, for which the inhibition was 67.8% (active).

On to `Cc1sc2nc(SCC(N)=O)n(C)c(=O)c2c1C`, for which the inhibition is -2.36%.

With `COCc1cc(=O)n2[nH]c(C)c(-c3ccccc3)c2n1`, the inhibition was -14.5%.

For the compound `O=c1cc(C(F)(F)F)[nH]c(=O)n1C1CCCCC1`, the inhibition is 11.3%.

For the compound `CC(=O)c1ccc(N2CCN(C(=O)CCNC(=O)Cn3ccc4ccccc4c3=O)CC2)cc1`, the inhibition is 0.0785%.

For the compound `COc1ccc(C(=O)NC(=S)N2CCCCC2c2cccnc2)cc1OC` (stereo not given), the inhibition was 5.87%.

Take `O=C(Nc1nc2ccccc2s1)c1ccc2c(c1)OCO2`: the inhibition is -10.7%.

Consider `COc1ccc(N=Nc2c(-c3ccc(OC)cc3)[nH]oc2=O)cc1`, for which the inhibition is 6.47%.

In the case of `COc1ccc(C(CNC(=O)c2cc3c(s2)CCCC3)N2CCOCC2)cc1` (stereo not given), the inhibition was -4.29%.

Regarding `CCOC(=O)c1c(-c2ccc(C)cc2)csc1/N=C(\C)C1=C(O)c2ccccc2C1=O`, the inhibition was 8.34%.

Regarding `CCCn1c(=N)n(CC(=O)c2ccc(Cl)c(Cl)c2)c2ccccc21`, the inhibition is 2.77%.

Take `Cc1cc(Cl)c2oc(C(=O)N3CCC(O)(c4ccccc4)CC3)c(C)c2c1`: the inhibition was 64.2% (active).

`CN1CCN(c2ccc(S(=O)(=O)Nc3ccccc3)cc2[N+](=O)[O-])CC1`: the inhibition was -10.6%.

Regarding `Cc1ccc(-n2[nH]c(C)c(/C=N/NC(=O)c3cccc([N+](=O)[O-])c3)c2=O)cc1C`, the inhibition was 91.5% (active).

As for `CCCC(=O)Nc1nc2ccc(NC(=O)c3c(F)c(F)c(OC)c(F)c3F)cc2s1`, the inhibition was 71.5% (active).

For the compound `Cc1ccc2nnn(Cc3cccc(C(C)(C)C)c3O)c2c1`, the inhibition is 11.4%.

As for `Cc1cc(C)cc(C(=O)NC2C(=O)N3C(C(=O)O)=C(CSc4nnc(C)s4)CSC23)c1` (stereo not given), the inhibition was 96.4% (active).

As to `O=c1[nH]oc(O)c1-c1ncc(C(F)(F)F)cc1Cl`, the inhibition is -8.5%.

On to `CCS(=O)(=O)Nc1cccc(-c2cc(-c3ccccc3)c3cc(C)ccc3n2)c1`, for which the inhibition was 97.3% (active).

On to `O=C(O)CCn1cc(/C=C/C(=O)c2ccc(Cl)cc2)c(-c2cccc(Br)c2)n1`, for which the inhibition was 63.3% (active).

In the case of `Cc1ccc(C(C)C)cc1OCC(=O)Nc1ccccc1N1CCCC1`, the inhibition was 69.7% (active).

In the case of `CCOC(=O)c1ccc(Nc2cc3ccccc3c(=O)[nH]2)cc1`, the inhibition was 3.57%.

On to `COc1cc2c(cc1OC)C(c1cccc([N+](=O)[O-])c1)=NCC2`, for which the inhibition was -3.25%.

On to `CCOc1cc(NC(=O)CCl)c(OCC)cc1NC(C)=O`, for which the inhibition was -2.78%.

For the compound `CC1(c2ccccc2)NC(=O)N(CC(=O)Nc2cc(Cl)ccc2N2CCOCC2)C1=O` (stereo not given), the inhibition is -3.7%.

Consider `CCCCCCc1cc2cc(-c3nnc(-c4ccccc4)o3)c(=O)oc2cc1O`, for which the inhibition was 62% (active).

In the case of `Cc1cccc(NC(=O)C2CCN(C(=O)NC3CCCCC3)CC2)c1`, the inhibition is 3.22%.

As to `NC(=O)c1nsc(C(=O)N(CC(=O)NCc2ccc(F)cc2)Cc2ccco2)c1N`, the inhibition is 0.443%.

As to `CCOC(=O)c1ccc(NC(=O)c2nc[nH]c2C(=O)NCc2ccccc2)cc1`, the inhibition was 18.8%.

Take `O=C(CN(c1cccc(Cl)c1)S(=O)(=O)c1ccccc1)NN=C1CCCC1`: the inhibition is 6.57%.

For `COC(=O)Cc1ccc(Oc2ncc(C(F)(F)F)cc2Cl)cc1`, the inhibition is -5.08%.

In the case of `CN1C(=O)/C(=C\c2ccc(-c3ccccc3)o2)SC1=S`, the inhibition is 7.05%.

As for `CC(=O)Nc1ccc(-c2csc(NC(=O)Nc3ccccc3)n2)cc1`, the inhibition was 0.751%.

For `Cc1nn2c(NCCN(C)C)c3c(nc2c1-c1ccccc1)CCC3`, the inhibition was 6.41%.

`COc1ccc(S(=O)(=O)NCC(=O)NC2CC2)cc1OC`: the inhibition was -2.16%.

With `CCOc1ccccc1NC(=O)Cn1nnc(C(=O)NCc2cccs2)c1N`, the inhibition is -0.164%.

With `CCOc1ccc2[nH]c(=O)c(CN(CCCO)S(=O)(=O)c3ccc(F)cc3)cc2c1`, the inhibition is 0.803%.

On to `Cc1ccc(C(=O)N/N=C\c2cc(Br)c(Br)o2)cn1`, for which the inhibition is 6.13%.

Regarding `N=c1c2c(-c3ccccc3)c(-c3ccccc3)n(Cc3ccccc3)c2ncn1CCCO`, the inhibition is -1.98%.

With `CC1CCN(c2ccc(-c3ccc(NC(=O)c4ccco4)cc3)nn2)CC1`, the inhibition is 70% (active).

As for `CSc1ncccc1C(=O)NCc1ccccc1Cl`, the inhibition was -1.26%.

For the compound `CC1CCCCN1S(=O)(=O)CCNC(=O)c1ccccc1` (stereo not given), the inhibition was -1.35%.

Turning to `COc1ccccc1N1CCN(C(=O)CCS(=O)(=O)c2ccc3c(c2)NC(=O)C(C)S3)CC1` (stereo not given), the inhibition is -2.2%.

On to `COc1cccc(/C=N/Nc2cc(C)nc(-c3ccccc3O)n2)c1O`, for which the inhibition was 64.5% (active).

With `CS(=O)(=O)c1ccc(-c2nnn(CC(=O)Nc3ccc4c(c3)OCCO4)n2)cc1`, the inhibition was -16.5%.

Consider `CCN(CC)c1ccc(S(=O)(=O)N2CCCCC2)cc1NC(=O)C1=COCCO1`, for which the inhibition is -12%.

Regarding `COC(=O)c1ccc(COc2ccc(/C=C/C(=O)c3ccc(OC)c(CSCC(=O)O)c3)cc2OC)cc1`, the inhibition is -12.5%.

For the compound `Cc1cccc(-c2nc3ccccc3c(=O)n2NC(=O)Cc2ccc(Cl)cc2)c1`, the inhibition was -2.71%.

On to `CCn1cc(C(=O)NCCO)c(=O)c2cc(F)c(N3CCN(C)CC3)cc21`, for which the inhibition is 1.21%.

Turning to `CC(=O)Nc1ccc(NC(=O)C(C)n2c3ccccc3c3nc(=O)cc(C)n32)cc1` (stereo not given), the inhibition is 3.43%.

For the compound `CCCCN(CC)C(=S)Nc1ccc2nc3n(c(=O)c2c1)CCCCC3`, the inhibition is 2.4%.

With `Cc1c(Cl)c([N+](=O)[O-])nn1CCCC(=O)Nc1cc(Cl)ccc1Cl`, the inhibition is -2.88%.

As to `O=C(Nc1ccc2oc(-c3ccccc3F)nc2c1)c1ccco1`, the inhibition was -5.59%.

Turning to `O=C(Nc1ccccc1)N1CCN(C(=O)Nc2ccccc2)CC1`, the inhibition is 3.57%.

Turning to `CC1CCCN(S(=O)(=O)c2ccc(C(=O)Nc3nnc(-c4ccncc4)o3)cc2)C1` (stereo not given), the inhibition is 20.4%.

On to `O=C(CSc1nc(O)c(Cc2ccccc2)c(=O)[nH]1)Nc1nc2c(s1)CCCC2`, for which the inhibition is 28.8%.
